Laboratory results published in PubChem BioAssay (EPA / NIEHS).
Where a structure was tested more than once in an assay, its records may differ in their call. Activity calls are given as the source filed them. Rule for the calls: active = hit-call score of the fitted dose curve at least 0.9, where 1 is the maximum; inactive = score below 0.9.

The compounds below were run against CCAAT/enhancer-binding protein beta (Homo sapiens) (UniProt P17676) (assay: ATG_C_EBP_CIS: Attagene CIS-FACTORIAL HepG2 Assay for human CCAAT/Enhancer Binding Protein (C/EBP) beta (AID 2282927)). Conditions: HepG2 Attagene cis-factorial transcription factor reporter; actives raise or lower the signal.
Description: ATG_CIS is a cell-based, multiplexed-readout assay that uses HepG2, a human liver cell line, with measurements taken at 24 hours after chemical dosing in a 24-well plate.ATG_C_EBP_CIS is one of 52 assay component(s) measured or calculated from the ATG_CIS assay. It is designed to make measurements of mRNA induction, a form of inducible reporter, as detected with fluorescence intensity signals by Reverse transcription polymerase chain reaction (RT-PCR) and Capillary electrophoresis technology.Data from the assay component ATG_C_EBP_CIS was analyzed into 1 assay endpoint. This assay endpoint, ATG_C_EBP_CIS, was analyzed with bidirectional fitting relative to DMSO as the negative control and baseline of activity. Using a type of inducible reporter, measures of mRNA for gain or loss-of-signal activity can be used to understand the reporter gene at the transcription factor-level as they relate to the gene CEBPB. Furthermore, this assay endpoint can be referred to as a primary readout, because this assay has produced multiple assay endpoints where this one serves a reporter gene function. To generalize the intended target to other relatable targets, this assay endpoint is annotated to the dna binding intended target family, where the subfamily is basic leucine zipper.
Human liver HepG2 cells are transiently transfected with multiple reporter transcription units (MRTUs) in 6-well plates using FuGene 6 reagent (Roche; 3 ml FuGene/1 mg DNA). The MRTU constructs are regulated by a cis-regulating element (promoter). […] A major difference between the CIS and TRANS system is that in CIS activities of endogenous TFs are measured, whereas the TRANS assay evaluates changes in activities of exogenous, chimeric NR-Gal4 proteins. […] At the end of 24 hour incubation, total RNA was isolated using TriZol reagent (Invitrogen). The isolated RNA is then reverse-transcribed using oligo(dT) primer and Mo-MLV reverse transcriptase (Invitrogen) with DNAse I (Ambion) treatment for 30 min. The one-tenth of the produced cDNA was amplified by PCR using Taq DNA polymerase (Invitrogen) and two reporter sequence-specific primers. The PCR products were fluorescently labeled by primer extension with 6-arboxyfluorescein (6-FAM) 5'-labeled reporter sequence-specific primer (2 min at 95 C, 20 s at 68 C and 10 min at 72 C) and these products were digested with 5U of HpaI (New England Biolabs) for 2h at 37 C. The fragments were purified using Qiaquick PCR columns (Qiagen), analyzed on an ABI 3130xL genetic analyzer (Applied Biosystems) with peak positions identified by using a set of X-rhodamine (ROX)-labeled MapMarker1000 molecular weight standards (BioVentures). The raw capillary electrophoresis data was processed using Attagraph software (Attagene).

CCAAT/enhancer-binding protein beta (Homo sapiens), sequence (P17676 whole entry, looked up): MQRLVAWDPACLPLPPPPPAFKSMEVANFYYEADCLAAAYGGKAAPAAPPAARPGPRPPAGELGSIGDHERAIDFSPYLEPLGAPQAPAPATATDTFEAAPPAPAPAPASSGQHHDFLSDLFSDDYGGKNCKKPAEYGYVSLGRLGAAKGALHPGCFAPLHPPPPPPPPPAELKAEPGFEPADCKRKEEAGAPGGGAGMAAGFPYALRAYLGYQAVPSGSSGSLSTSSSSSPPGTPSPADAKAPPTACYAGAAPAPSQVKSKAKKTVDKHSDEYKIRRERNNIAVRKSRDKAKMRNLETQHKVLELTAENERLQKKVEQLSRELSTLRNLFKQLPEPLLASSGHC

| SMILES | outcome | AC50 |
| --- | --- | --- |
| CCCCCCCCCC(=O)O | inactive | – |
| CC[C@@H]1C[C@H](N(Cc2cc(C(F)(F)F)cc(C(F)(F)F)c2)C(C)=O)c2cc(C(F)(F)F)ccc2N1C(=O)OC(C)C | inactive | – |
| CCCCCc1ccc(N)cc1 | inactive | – |
| O=c1c(-c2ccc(O)cc2)coc2cc(O)cc(O)c12 | – | 36.5 µM (active) [middle of 4 runs] |
| CCN(CC)C(=O)c1cc(S(=O)(=O)Cc2ccccc2)c(N2CCC(c3ccccc3)CC2)cc1N(CC)CCN(C)C | inactive | – |
| CN(C[C@@H](CC[N+]12CCC(C3CCCCC3)(CC1)CC2)c1ccc(Cl)c(Cl)c1)C(=O)c1cc(C(F)(F)F)cc(C(F)(F)F)c1 | inactive | – |
| Cc1ccc2oc(CN(Cc3ccccc3)C(=O)Nc3c(F)cc(F)cc3F)c(-c3ccc(Cl)cc3)c2c1 | inactive | – |
| O=C1CCC(C2CCCCC2)CC1 | inactive | – |
| CCCCCCCCOC(=O)c1cc(O)c(O)c(O)c1 | inactive | – |
| O=C(O)c1ccccc1C(=O)OCc1ccccc1 | inactive | – |
| C[C@]12CC[C@@H]3c4ccc(O)cc4CC[C@H]3[C@@H]1CC[C@H]2O | inactive | – |
| CN(C)c1ccc(C(=C2C=CC(=[N+](C)C)C=C2)c2ccc(N(C)C)cc2)cc1 | – | 4.56 µM (active) |
| CCCCOC(=O)CC(CC(=O)OCCCC)(OC(C)=O)C(=O)OCCCC | inactive | – |
| Clc1cc(Cl)c2c(c1)N=C1CCCCCN1C2 | inactive | – |
| CCCCCCCC[Si](OCC)(OCC)OCC | inactive | 65.7 µM (active) |
| OCCO | inactive | – |
| CC/C(=C(/CC)c1ccc(O)cc1)c1ccc(O)cc1 | inactive | – |
| CC[C@H](NC(=O)c1cc(F)ccc1NS(=O)(=O)c1cccc2cccnc12)c1ccccc1 | inactive | – |
| CCCCCCCCCCCCO | inactive | – |
| O=C1c2ccccc2C(=O)N1CCc1noc(-c2ccc(CN3CCCCCC3)s2)n1 | inactive | – |

| SMILES | outcome | AC50 |
| --- | --- | --- |
| Cc1oc2c(NC(=O)c3c(Cl)cccc3Cl)cccc2c1C(C)(C)O | inactive | – |
| O=C(OCCCCCCOC(=O)c1ccccc1)c1ccccc1 | inactive | – |
| O=C(Nc1ccc(Cl)cc1)Nc1ccc(Cl)c(Cl)c1 | inactive | – |
| CC(C)(O)c1ccc(CNC(=O)c2cccnc2Oc2ccc3nonc3c2)cc1 | inactive | – |
| Oc1ccc2ccccc2c1 | inactive | – |
| Oc1ccccc1 | inactive | – |
| c1ccc2n[nH]nc2c1 | inactive | – |
| O=C(O)Cn1c(=O)n(Cc2ccc(Br)cc2F)c(=O)c2ccc(Cl)cc21 | inactive | – |
| c1ccc(C[n+]2cccc3ccccc32)cc1 | inactive | – |
| CC(C)(c1cc(Br)c(O)c(Br)c1)c1cc(Br)c(O)c(Br)c1 | inactive | – |
| CCO[Si](CCCNC(N)=O)(OCC)OCC | inactive | – |
| CO[C@H]1/C=C/O[C@@]2(C)Oc3c(C)c(O)c4c(O)c(c(/C=N/N5CCN(C)CC5)c(O)c4c3C2=O)NC(=O)/C(C)=C\C=C\[C@H](C)[C@H](O)[C@@H](C)[C@@H](O)[C@@H](C)[C@H](OC(C)=O)[C@@H]1C | inactive | – |
| Clc1ccccc1C(c1ccccc1)(c1ccccc1)n1ccnc1 | inactive | – |
| CN1C(=O)CC[C@H]1c1cccnc1 | inactive | – |
| CC(C)(C)c1csc(-c2cc3cc(OCc4ccccc4CC(=O)O)ccc3o2)n1 | inactive | – |
| CCOC(=O)O[C@H](C)OC(=O)c1ccc2c(c1)cc(C(=O)NC1CCN(C(C)C)CC1)n2Cc1cc(-c2ccc(Cl)s2)on1 | inactive | – |
| COc1ccc2cc(S(=O)(=O)N[C@H](CC(=O)N[C@H](Cc3ccc(CN4[C@H](C)CCC[C@@H]4C)cc3)C(=O)N(C)C(C)C)c3ccc4c(c3)OCO4)ccc2c1 | inactive | – |
| Cc1cccc2ccccc12 | inactive | – |
| Cc1ncc(CO)c(CO)c1O | inactive | – |
